# Experimental data: PubChem BioAssay (EPA / NIEHS)
# Records with an inconclusive call do not appear. Active and inactive are the calls of the source. How the source made its calls: active means hit-call score of the fitted dose curve at least 0.9, where 1 is the maximum; inconclusive means response in the unintended direction; inactive means score below 0.9.
# Target: Cytochrome P450 2C19 (Homo sapiens) (UniProt P33261)
# Test: NVS_ADME_hCYP2C19: NovaScreen (NVS) CYP450-related Enzyme Activity (ADME) Assay for human CYP2C19 (AID 2283113);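 on AC50: potency for inhibition seen as loss of fluorescent signal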
# Experimental: NVS_ADME_hCYP2C19 is a biochemical, single-readout assay that uses extracted gene-proteins from insect cells in a cell-free assay. Measurements were taken 1 hour after chemical dosing in a 96-well plate.NVS_ADME_hCYP2C19 is one of one assay component(s) measured or calculated from the NVS_ADME_hCYP2C19 assay. It is designed to make measurements of enzyme activity, a form of enzyme reporter, as detected with fluorescence intensity signals by Fluorescence technology.Data from the assay component NVS_ADME_hCYP2C19 was analyzed into 1 assay endpoint. This assay endpoint, NVS_ADME_hCYP2C19, was analyzed in the positive analysis fitting direction relative to Acetonitrile as the negative control and baseline of activity. Using a type of enzyme reporter, loss-of-signal activity can be used to understand changes in the enzymatic activity as they relate to the gene CYP2C19. Furthermore, this assay endpoint can be referred to as a primary readout, because this assay has produced multiple assay endpoints where this one serves a enzymatic activity function. To generalize the intended target to other relatable targets, this assay endpoint is annotated to the cyp intended target family, where the subfamily is xenobiotic metabolism.
# Binding assays used specific radioligands (tritiated, iodinated) with non-radioactive competitive displacement ligands in agonist or antagonist protocols (as indicated) and various reference compounds and inhibitors to titrate specific binding to receptors and transporters. Most enzyme assays (CYPs, kinases, phosphatases, proteases, HDACs) used recombinant protein and specific substrates (fluorescence mostly, some colorimetric and radioactive) and inhibitors, followed by a biochemical separation of substrate and product. All assays for the biochemical HTS were initially run in duplicate at a single concentration (10 uM for CYP450 assays and 25 uM for all others). […] Each assay was run with positive and negative controls, and concurrent controls on every plate. The follow-up (secondary) screen tested active chemical-pairs in concentration series, as well as a few additional assays not tested in the primary screen, some selected negative inactives, and several cases re-run in the concentration series for confirmatory purposes.
SMILES,AC50,outcome
Oc1cc2ccccc2c2ccccc12,0.872 µM (active),–
CC[C@H](C)[C@@H](C(=O)O)n1sc2ccccc2c1=O,13.4 µM (active),–
O=C(OCCOCCOC(=O)c1ccccc1)c1ccccc1,7.94 µM (active),–
CCCCCCCCCCCCCC[N+](C)(C)C,2.73 µM (active),–
O=[N+]([O-])c1ccc(O)cc1,–,inactive
NC(=O)N(O)[C@@H]1C=C[C@H](Oc2cccc(Oc3ccc(F)cc3)c2)C1,0.644 µM (active),–
ClC1=C(Cl)C(Cl)(Cl)C(Cl)=C1Cl,–,inactive
Cc1oc(-c2ccccc2)nc1CCOc1ccc(C[C@H](Nc2ccccc2C(=O)c2ccccc2)C(=O)O)cc1,–,inactive
CCC(=C(c1ccc(O)cc1)c1ccc(OCCN(C)C)cc1)c1ccccc1,3.91 µM (active),–
Nc1cccc2c(N)cccc12,3.08 µM (active),–
CC1=C(/C=C/C(C)=C/C=C/C(C)=C/C(=O)O)C(C)(C)CCC1,–,inactive
CCCOc1sc(C(=O)N2CCC(c3cc(CN)ccc3F)CC2)c(C)c1Br,0.68 µM (active),–
CC(=O)NC1(c2cccc(F)c2)CCN(CC[C@@]2(c3ccc(Cl)c(Cl)c3)CN(c3ccccc3)C(=O)CO2)CC1,1.79 µM (active),–
NC(=O)N1C(=O)C(C(=O)c2cc(Cl)cs2)c2cc(F)c(Cl)cc21 (stereo not given),–,inactive
OCCC(F)(F)C(F)(F)C(F)(F)C(F)(F)C(F)(F)C(F)(F)F,6.15 µM (active),–
COc1ccc([N+](=O)[O-])cc1N,–,inactive
CC[C@H](c1ccc(O)cc1)[C@@H](CC)c1ccc(O)cc1,5.22 µM (active),–
C#C[C@]1(O)CC[C@H]2[C@@H]3CCC4=CC(=O)CC[C@@H]4[C@H]3CC[C@@]21C,3.13 µM (active),–
CCCCCCCCCCCCCCCS(=O)(=O)Oc1ccccc1,5 µM (active),–
CCCCC(CC)COC(=O)CCCCC(=O)OCc1ccccc1 (stereo not given),13.2 µM (active),–
O=C(O)c1ccccc1C(c1ccc(O)cc1)c1ccc(O)cc1,5.38 µM (active),–
Cc1cc(CCN2CCN(c3nsc4ccccc34)CC2)cc2c1NC(=O)CC2(C)C,4.35 µM (active),–
CC#C[C@]1(O)CC[C@H]2[C@@H]3CCC4=CC(=O)CCC4=C3[C@@H](c3ccc(N(C)C)cc3)C[C@@]21C,3.91 µM (active),–
Cc1cc(C)c(O)c(C)c1,–,inactive
O=C(O)Cc1cc(I)c(Oc2cc(I)c(O)c(I)c2)c(I)c1,–,inactive
